# Experimental data: paper PMC7862700, “An all-to-all approach to the identification of sequence-specific readers for epigenetic DNA modifications on cytosine”
# Experiments:
# Assay in all cases: DAPPL (digital affinity profiling via proximity ligation, sequencing); 10 mM Tris-HCl pH 7.5, 50 mM NaCl, 1 mM DTT, 4% glycerol, room temperature, 30 min; GST-TFs on glutathione beads, 16-mer random dsDNA library, 0.1% formaldehyde crosslink after washing; high values mean tight binding
# Settings in all cases: protein: recombinant; tags: N-terminal GST; dsDNA, one strand shown
# ELK1 = target: T1, ELK1 (Homo sapiens, UniProt P19419 1-428)
# T1 sequence: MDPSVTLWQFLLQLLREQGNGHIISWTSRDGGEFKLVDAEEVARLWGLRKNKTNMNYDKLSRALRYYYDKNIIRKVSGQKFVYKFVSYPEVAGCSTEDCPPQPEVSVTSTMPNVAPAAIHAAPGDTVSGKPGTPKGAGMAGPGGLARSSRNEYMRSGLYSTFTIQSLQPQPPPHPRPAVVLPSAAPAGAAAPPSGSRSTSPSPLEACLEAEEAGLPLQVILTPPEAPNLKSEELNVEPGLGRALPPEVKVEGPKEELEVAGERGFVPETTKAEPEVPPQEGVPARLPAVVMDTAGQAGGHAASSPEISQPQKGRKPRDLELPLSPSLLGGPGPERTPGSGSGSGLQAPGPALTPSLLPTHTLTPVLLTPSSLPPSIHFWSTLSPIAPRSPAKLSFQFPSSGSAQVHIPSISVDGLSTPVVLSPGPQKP
# Procedure, shortened: (§1)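 GST fusions of human transcription factors were expressed in yeast and captured with glutathione beads. Once given DNA barcodes and pooled alongside a tag-only sample, they were incubated for 30 min at room temperature with 200 nmole of a random double-stranded 16-mer DNA library in Tris/NaCl/DTT/glycerol buffer, then washed, crosslinked (0.1% formaldehyde), proximity-ligated, PCR-amplified and sequenced on an Illumina NextSeq500. The binding signal of each hexamer is its read frequency for a factor divided by its frequency for the tag-only sample.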
# GABPA = target: T2, GABPA (Homo sapiens, UniProt Q06546 1-454)
# T2 sequence: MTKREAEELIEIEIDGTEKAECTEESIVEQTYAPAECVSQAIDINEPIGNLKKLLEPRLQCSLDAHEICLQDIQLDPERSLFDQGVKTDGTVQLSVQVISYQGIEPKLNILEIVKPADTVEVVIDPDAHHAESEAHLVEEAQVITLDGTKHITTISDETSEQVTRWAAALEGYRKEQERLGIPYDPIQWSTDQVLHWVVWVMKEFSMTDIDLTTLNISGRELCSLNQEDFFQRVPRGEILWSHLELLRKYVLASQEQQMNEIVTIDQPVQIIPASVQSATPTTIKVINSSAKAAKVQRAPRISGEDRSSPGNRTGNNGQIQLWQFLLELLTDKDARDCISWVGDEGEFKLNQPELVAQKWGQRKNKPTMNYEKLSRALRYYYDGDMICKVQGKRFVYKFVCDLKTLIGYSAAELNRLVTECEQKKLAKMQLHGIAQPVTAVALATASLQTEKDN
# Procedure, shortened: as §1
# ERG = target: T3, ERG (Homo sapiens, UniProt P11308 1-479)
# T3 sequence: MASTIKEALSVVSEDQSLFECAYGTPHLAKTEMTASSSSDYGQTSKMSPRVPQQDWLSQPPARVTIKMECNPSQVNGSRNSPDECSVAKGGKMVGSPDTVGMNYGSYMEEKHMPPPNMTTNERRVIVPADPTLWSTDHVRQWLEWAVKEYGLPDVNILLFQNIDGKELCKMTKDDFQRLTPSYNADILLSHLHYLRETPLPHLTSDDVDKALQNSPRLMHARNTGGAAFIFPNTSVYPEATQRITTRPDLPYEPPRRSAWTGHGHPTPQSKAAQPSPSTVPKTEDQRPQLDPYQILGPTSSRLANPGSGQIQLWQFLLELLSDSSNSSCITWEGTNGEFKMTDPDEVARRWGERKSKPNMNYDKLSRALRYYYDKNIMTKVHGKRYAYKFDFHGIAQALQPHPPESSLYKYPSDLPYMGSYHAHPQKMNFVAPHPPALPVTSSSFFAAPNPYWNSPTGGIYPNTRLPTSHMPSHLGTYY
# Procedure, shortened: as §1
# ELF1 = ELF1 (Homo sapiens, UniProt P32519 1-619)
# ELF1, sequence (P32519 whole entry): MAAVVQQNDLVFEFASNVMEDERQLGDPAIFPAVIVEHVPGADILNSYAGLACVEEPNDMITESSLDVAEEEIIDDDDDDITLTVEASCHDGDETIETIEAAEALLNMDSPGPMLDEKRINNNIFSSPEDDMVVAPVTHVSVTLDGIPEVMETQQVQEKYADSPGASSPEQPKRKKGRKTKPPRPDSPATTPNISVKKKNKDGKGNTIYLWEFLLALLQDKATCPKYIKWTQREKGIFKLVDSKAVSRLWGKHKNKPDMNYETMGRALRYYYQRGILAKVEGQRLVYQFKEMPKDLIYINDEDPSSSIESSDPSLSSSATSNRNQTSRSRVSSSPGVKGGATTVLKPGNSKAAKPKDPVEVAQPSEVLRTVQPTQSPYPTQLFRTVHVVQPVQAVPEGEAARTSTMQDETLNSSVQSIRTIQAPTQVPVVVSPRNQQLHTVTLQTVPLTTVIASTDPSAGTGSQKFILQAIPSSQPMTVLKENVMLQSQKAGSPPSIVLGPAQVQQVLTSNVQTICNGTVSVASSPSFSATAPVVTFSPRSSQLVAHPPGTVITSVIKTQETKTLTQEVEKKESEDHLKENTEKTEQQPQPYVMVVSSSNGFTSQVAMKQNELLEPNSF
# Procedure, shortened: as §1
# EHF = target: T4, EHF (Homo sapiens, UniProt Q9NZC4 1-300)
# T4 sequence: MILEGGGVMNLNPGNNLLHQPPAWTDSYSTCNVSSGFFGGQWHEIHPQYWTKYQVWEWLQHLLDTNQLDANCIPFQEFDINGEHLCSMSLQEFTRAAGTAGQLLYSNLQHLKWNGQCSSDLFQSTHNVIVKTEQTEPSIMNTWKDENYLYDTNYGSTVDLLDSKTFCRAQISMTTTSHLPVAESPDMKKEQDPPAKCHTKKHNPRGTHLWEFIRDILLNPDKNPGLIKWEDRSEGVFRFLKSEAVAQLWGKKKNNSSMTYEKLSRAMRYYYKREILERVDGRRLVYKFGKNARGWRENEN
# Procedure, shortened: as §1
# SPIB = SPIB (Homo sapiens, UniProt Q01892 1-262)
# SPIB, sequence (Q01892 whole entry): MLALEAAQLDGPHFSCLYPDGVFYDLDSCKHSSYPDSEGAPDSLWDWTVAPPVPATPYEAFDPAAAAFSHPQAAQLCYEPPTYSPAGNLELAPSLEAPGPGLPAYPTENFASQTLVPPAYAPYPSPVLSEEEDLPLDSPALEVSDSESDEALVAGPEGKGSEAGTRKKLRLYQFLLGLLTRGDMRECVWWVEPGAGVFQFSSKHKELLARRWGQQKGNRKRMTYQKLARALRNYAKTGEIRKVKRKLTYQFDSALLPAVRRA
# Procedure, shortened: as §1
# ELK3 = target: T5, ELK3 (Homo sapiens, UniProt P41970 1-407)
# T5 sequence: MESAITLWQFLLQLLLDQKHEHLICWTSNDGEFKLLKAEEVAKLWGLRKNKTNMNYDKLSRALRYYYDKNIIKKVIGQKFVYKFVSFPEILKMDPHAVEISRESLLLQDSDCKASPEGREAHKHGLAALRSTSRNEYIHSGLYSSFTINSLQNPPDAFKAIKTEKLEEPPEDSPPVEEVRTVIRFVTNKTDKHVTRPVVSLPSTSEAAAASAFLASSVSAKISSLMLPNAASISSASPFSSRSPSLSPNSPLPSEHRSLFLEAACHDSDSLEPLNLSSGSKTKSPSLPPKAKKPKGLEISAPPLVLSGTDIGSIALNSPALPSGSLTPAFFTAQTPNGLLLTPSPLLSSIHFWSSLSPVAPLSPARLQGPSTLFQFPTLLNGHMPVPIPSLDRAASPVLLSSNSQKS
# Procedure, shortened: as §1
# FEV = target: T6, FEV (Homo sapiens, UniProt Q99581 1-238)
# T6 sequence: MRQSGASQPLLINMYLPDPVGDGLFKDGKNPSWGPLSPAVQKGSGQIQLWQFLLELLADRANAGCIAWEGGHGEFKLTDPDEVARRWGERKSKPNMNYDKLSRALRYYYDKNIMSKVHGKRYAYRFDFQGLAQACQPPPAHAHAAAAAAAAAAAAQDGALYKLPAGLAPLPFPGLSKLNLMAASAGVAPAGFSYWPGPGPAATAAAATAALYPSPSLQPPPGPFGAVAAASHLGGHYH
# Procedure, shortened: as §1
# ETV5 = ETV5 (Homo sapiens, UniProt P41161 1-510)
# ETV5, sequence (P41161 whole entry): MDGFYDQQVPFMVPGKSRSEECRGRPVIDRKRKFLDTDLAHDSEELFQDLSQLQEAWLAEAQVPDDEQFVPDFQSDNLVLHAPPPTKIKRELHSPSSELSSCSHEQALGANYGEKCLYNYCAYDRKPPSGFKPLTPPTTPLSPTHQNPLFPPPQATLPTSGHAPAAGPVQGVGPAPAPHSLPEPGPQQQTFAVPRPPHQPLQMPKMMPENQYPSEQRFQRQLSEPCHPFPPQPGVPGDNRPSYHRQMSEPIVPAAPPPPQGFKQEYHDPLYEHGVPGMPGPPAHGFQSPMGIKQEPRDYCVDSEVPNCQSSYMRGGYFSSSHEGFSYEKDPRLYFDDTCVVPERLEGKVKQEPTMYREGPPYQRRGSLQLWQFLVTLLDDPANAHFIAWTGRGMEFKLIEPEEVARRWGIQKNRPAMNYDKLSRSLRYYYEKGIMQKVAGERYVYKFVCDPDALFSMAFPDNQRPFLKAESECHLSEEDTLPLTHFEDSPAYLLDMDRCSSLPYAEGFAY
# Procedure, shortened: as §1
# ELF4 = ELF4 (Homo sapiens, UniProt Q99607 1-663)
# ELF4, sequence (Q99607 whole entry): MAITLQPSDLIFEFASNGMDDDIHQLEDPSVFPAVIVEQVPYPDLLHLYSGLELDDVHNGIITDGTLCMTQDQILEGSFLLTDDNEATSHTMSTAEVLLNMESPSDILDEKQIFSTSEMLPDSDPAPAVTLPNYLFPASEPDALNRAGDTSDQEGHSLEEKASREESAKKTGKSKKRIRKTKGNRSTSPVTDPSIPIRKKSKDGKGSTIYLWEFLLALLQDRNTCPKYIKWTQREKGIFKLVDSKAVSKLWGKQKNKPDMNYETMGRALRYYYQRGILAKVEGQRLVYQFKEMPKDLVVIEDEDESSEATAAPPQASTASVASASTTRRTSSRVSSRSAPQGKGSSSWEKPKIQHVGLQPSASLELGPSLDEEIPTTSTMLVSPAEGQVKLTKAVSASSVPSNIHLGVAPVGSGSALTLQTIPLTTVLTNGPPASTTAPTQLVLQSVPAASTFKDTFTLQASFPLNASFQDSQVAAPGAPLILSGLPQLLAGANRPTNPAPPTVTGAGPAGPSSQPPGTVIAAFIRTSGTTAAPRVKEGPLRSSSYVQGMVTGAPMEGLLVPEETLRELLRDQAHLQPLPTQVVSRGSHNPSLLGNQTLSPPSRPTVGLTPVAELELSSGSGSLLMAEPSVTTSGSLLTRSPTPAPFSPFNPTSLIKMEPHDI
# Procedure, shortened: as §1
# ELF3 = target: T7, ELF3 (Homo sapiens, UniProt P78545 1-371)
# T7 sequence: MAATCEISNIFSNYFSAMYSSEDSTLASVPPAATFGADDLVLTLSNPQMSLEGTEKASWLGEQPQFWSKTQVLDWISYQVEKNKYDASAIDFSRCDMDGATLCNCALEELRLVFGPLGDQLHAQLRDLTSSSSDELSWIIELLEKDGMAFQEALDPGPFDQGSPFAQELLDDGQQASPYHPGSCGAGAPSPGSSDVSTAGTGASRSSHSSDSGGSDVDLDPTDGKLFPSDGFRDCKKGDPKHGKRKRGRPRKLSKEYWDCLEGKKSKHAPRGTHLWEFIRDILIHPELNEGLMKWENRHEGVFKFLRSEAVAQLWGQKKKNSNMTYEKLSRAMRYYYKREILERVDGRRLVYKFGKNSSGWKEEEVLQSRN
# Procedure, shortened: as §1
# ETV1 = ETV1 (Homo sapiens, UniProt P50549 1-477)
# ETV1, sequence (P50549 whole entry): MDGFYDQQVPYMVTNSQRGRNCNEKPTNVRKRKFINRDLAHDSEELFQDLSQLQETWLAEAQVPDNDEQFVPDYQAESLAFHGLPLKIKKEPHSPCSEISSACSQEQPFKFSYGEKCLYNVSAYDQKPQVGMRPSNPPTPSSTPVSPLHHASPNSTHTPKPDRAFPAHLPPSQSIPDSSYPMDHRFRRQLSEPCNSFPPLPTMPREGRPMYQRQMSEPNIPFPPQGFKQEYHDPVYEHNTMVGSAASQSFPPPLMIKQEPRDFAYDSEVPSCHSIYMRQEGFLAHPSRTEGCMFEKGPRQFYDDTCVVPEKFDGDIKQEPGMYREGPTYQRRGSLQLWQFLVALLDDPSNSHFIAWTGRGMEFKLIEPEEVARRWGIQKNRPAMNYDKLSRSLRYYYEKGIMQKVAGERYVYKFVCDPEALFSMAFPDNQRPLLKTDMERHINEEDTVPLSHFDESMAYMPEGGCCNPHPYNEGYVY
# Procedure, shortened: as §1
# ERF = target: T8, ERF (Homo sapiens, UniProt P50548 1-548)
# T8 sequence: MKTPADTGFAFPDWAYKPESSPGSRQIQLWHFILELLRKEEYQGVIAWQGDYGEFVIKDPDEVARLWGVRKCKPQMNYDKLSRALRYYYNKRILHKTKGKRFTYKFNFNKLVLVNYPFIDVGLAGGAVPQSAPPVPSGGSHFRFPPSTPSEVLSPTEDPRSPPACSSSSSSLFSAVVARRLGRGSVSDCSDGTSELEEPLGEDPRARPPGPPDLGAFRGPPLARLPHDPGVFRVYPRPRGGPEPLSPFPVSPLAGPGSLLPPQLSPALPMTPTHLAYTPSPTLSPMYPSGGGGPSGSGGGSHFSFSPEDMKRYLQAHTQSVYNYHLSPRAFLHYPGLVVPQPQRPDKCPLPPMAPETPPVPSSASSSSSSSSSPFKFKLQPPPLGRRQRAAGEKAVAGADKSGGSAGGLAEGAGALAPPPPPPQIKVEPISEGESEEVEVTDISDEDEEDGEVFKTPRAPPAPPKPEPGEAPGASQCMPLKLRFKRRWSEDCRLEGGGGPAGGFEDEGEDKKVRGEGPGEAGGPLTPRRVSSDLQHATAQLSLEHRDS
# Procedure, shortened: as §1
# ETV3L = target: T9, ETV3L (Homo sapiens, UniProt Q6ZN32 1-361)
# T9 sequence: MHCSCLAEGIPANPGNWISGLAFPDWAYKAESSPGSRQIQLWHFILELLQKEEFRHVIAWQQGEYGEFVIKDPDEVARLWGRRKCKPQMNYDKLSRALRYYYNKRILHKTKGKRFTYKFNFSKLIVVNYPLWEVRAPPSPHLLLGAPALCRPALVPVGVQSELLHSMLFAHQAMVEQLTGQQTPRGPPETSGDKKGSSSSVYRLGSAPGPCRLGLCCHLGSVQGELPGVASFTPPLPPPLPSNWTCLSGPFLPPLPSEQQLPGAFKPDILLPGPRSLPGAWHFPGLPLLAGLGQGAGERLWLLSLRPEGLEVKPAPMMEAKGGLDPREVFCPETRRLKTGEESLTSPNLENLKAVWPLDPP
# Procedure, shortened: as §1
# ETS2 = target: T10, ETS2 (Homo sapiens, UniProt P15036 1-469)
# T10 sequence: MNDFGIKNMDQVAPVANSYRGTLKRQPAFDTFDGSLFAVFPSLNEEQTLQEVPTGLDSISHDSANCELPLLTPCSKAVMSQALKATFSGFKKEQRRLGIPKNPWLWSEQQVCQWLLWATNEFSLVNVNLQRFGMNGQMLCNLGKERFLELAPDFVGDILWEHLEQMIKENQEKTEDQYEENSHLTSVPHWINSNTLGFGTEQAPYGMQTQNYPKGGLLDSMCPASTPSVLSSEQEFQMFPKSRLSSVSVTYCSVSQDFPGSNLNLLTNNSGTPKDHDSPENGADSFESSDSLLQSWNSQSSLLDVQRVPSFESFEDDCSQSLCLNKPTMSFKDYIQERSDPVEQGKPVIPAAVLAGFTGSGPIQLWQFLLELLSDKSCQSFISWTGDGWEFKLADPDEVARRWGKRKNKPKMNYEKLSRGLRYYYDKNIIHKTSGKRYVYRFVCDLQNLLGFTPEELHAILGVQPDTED
# Procedure, shortened: as §1
# SPDEF = target: T11, SPDEF (Homo sapiens, UniProt O95238 1-335)
# T11 sequence: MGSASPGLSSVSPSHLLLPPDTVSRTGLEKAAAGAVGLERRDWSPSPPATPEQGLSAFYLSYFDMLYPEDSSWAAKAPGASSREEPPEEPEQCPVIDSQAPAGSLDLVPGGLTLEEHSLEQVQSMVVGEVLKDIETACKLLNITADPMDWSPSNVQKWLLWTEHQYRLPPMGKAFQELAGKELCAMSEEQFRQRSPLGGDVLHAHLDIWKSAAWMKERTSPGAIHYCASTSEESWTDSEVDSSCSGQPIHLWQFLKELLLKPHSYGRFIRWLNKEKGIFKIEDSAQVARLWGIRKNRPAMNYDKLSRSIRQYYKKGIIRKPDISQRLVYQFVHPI
# Procedure, shortened: as §1
# ETV7 = target: T12, ETV7 (Homo sapiens, UniProt Q9Y603 1-341)
# T12 sequence: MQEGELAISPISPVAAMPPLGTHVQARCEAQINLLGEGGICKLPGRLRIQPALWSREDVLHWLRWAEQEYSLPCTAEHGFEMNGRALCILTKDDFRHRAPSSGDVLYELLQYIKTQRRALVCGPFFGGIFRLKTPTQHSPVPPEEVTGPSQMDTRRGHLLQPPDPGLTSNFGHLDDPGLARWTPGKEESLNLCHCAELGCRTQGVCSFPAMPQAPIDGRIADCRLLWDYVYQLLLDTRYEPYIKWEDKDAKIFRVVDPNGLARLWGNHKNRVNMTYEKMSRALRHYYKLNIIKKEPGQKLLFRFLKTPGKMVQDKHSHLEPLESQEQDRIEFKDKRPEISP
# Procedure, shortened: as §1
# ETV3 = target: T13, ETV3 (Homo sapiens, UniProt P41162-2 1-143)
# T13 sequence: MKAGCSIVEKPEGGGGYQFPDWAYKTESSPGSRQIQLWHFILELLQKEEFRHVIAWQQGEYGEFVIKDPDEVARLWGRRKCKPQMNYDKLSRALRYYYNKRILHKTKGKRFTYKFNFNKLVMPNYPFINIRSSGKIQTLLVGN
# Procedure, shortened: as §1
# ETV6 = ETV6 (Homo sapiens, UniProt P41212 1-452)
# ETV6, sequence (P41212 whole entry): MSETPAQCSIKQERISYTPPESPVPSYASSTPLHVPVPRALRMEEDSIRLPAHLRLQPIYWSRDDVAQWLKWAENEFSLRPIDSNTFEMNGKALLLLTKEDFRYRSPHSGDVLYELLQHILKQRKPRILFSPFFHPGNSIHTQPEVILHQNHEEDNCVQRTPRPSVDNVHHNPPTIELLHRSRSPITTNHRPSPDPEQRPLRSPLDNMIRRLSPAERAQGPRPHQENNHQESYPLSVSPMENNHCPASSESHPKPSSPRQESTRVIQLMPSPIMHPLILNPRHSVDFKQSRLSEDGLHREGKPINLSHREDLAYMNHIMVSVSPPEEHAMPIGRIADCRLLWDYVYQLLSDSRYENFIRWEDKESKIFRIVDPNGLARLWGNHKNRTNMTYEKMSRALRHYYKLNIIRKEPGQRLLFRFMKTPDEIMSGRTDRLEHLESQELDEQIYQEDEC
# Procedure, shortened: as §1
sequence,measurement,setting,value
AACCGC,binding signal,ELK1,"1.07 fold enrichment (6-mer frequency, TF over GST control)"
same,binding signal,GABPA,"1.1 fold enrichment (6-mer frequency, TF over GST control)"
same,binding signal,ERG,"1.09 fold enrichment (6-mer frequency, TF over GST control)"
same,binding signal,ELF1,"1.11 fold enrichment (6-mer frequency, TF over GST control)"
same,binding signal,EHF,"1.18 fold enrichment (6-mer frequency, TF over GST control)"
same,binding signal,SPIB,"1.12 fold enrichment (6-mer frequency, TF over GST control)"
same,binding signal,ELK3,"1.07 fold enrichment (6-mer frequency, TF over GST control)"
same,binding signal,FEV,"1.09 fold enrichment (6-mer frequency, TF over GST control)"
same,binding signal,ETV5,"1.09 fold enrichment (6-mer frequency, TF over GST control)"
same,binding signal,ELF4,"1.12 fold enrichment (6-mer frequency, TF over GST control)"
same,binding signal,ELF3,"1.1 fold enrichment (6-mer frequency, TF over GST control)"
same,binding signal,ETV1,"1.02 fold enrichment (6-mer frequency, TF over GST control)"
same,binding signal,ERF,"1.08 fold enrichment (6-mer frequency, TF over GST control)"
same,binding signal,ETV3L,"1.08 fold enrichment (6-mer frequency, TF over GST control)"
same,binding signal,ETS2,"1.1 fold enrichment (6-mer frequency, TF over GST control)"
same,binding signal,SPDEF,"1.11 fold enrichment (6-mer frequency, TF over GST control)"
same,binding signal,ETV7,"1.07 fold enrichment (6-mer frequency, TF over GST control)"
same,binding signal,ETV3,"1.08 fold enrichment (6-mer frequency, TF over GST control)"
same,binding signal,ETV6,"1.19 fold enrichment (6-mer frequency, TF over GST control)"
